Our source for the inhibition values is ChEMBL document CHEMBL3433997, “St. Jude Leishmania screening dataset” (2016).

Holding throughout (assay type): functional
For test [1], the target named is Solute carrier family 2, facilitated glucose transporter member 1 (Homo sapiens) (UniProt P11166). In words: ST_JUDE_LEISH: Cytotoxicity at 2uM final concentration against transgenic Leishmania Mexicana promastigotes LmGLUT1 that are glucose transport deficient and complemented with the human glucose transporter GLUT1. Activity is measured by DNA content using SYBR green in vitro.
Chain of Solute carrier family 2, facilitated glucose transporter member 1 (Homo sapiens) (P11166 whole entry): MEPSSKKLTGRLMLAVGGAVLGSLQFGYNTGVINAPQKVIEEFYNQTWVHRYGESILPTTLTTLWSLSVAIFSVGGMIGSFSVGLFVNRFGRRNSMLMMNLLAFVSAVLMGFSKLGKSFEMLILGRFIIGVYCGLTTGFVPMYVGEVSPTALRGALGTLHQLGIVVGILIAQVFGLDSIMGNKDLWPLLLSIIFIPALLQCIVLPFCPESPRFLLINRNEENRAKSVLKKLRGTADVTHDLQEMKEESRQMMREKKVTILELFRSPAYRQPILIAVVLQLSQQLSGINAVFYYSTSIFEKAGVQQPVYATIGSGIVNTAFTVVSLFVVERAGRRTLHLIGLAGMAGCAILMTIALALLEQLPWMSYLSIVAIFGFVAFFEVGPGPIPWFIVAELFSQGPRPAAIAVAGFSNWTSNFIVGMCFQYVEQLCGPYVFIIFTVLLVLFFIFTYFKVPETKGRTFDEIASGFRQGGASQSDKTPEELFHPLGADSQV

For test [2], the target named is Hexose transporter 1 (Plasmodium falciparum) (UniProt O97467). In words: ST_JUDE_LEISH: Cytotoxicity at 2uM final concentration against transgenic Leishmania Mexicana promastigotes LmPfHT that are glucose transport deficient and complemented with the Plasmodium falciparum hexose transporter. Activity is measured by DNA content using SYBR green in vitro.
Test [3] deals with Glucose transporter (Leishmania mexicana) (UniProt O61059). In words: ST_JUDE_LEISH: Cytotoxicity at 2uM final concentration against transgenic Leishmania Mexicana promastigotes LmGT2 that are glucose transport deficient and complemented with the L. Mexicana glucose transporter 2. Activity is measured by DNA content using SYBR green in vitro.

In the case of `Clc1ccc2c(Cl)c(CNCCCNc3nc4ccccc4[nH]3)[nH]c2c1`, the inhibition came to 0.17% in test [1], 0.94% in test [2] and 1.14% in test [3].

As for `CC(C)CNCc1ccc(-c2ccccc2CN(C(=O)NCCc2ccccc2)C2CCN(Cc3ccccc3)CC2)cc1`, the inhibition was 1.25% in test [1], 1.42% in test [2] and -0.19% in test [3].

`O=C(Nc1ccccc1F)NC1CCN(c2ccnc(Nc3ccc(F)cc3)n2)CC1`: the inhibition in test [1] worked out at 2.94%; in test [2] it was 2.19%; in test [3], 0.02%.

With `O=C(NC1CCC(N2CCN(c3cccc4[nH]ccc34)CC2)CC1)c1cc2cccnc2[nH]1` (stereo unspecified), the inhibition is 12% in test [1], 13.2% in test [2] and 7.93% in test [3].

For `Cc1c(Oc2ccc(-n3ccnc3)cc2)ncnc1N1CCC2(CC1)CNCc1ccccc12`, the inhibition in test [1] was 10.5%; in test [2], 8.76%; in test [3], 2.5%.

As for `CCCCCC(NCCCC)c1ccc(OCCOc2ccc(C(CCCCC)NCCCC)cc2)cc1` (stereo unspecified), the values for the inhibition in test [1], in test [2] and in test [3] were 60.3%, 86% and 85.3%, respectively.

On to `Cn1cncc1C(=O)Nc1cccc(-c2ccc(-c3nc4cc(F)ccc4[nH]3)s2)c1`, for which the inhibition in test [1] was 3.18%; in test [2] it was 3.3%; in test [3] it was -0.1%.

As for `CN(C)CCN(C)Cc1ccc(-c2cccc(NC(=O)c3ccc(Cl)cc3)c2)cc1`, the inhibition was 4.75% in test [1], 2.96% in test [2] and 1.03% in test [3].

Take `Cc1cc(NC(=O)Nc2ccc(I)c(OCCN(C)C)c2)ccc1Br`: the results for the inhibition in test [1], in test [2] and in test [3] were 10.5%, 7.25% and 6.57%, respectively.

For `N#C/N=C(\NCCCCCCCCN/C(=N\C#N)NCCSCc1csc(N=C(N)N)n1)NCCCSc1csc(N=C(N)N)n1`, the inhibition was -0.03% in test [1], 0.11% in test [2] and 0.43% in test [3].

In the case of `Cn1nc(-c2cccc(CN[C@@H]3CCc4ccc(O)cc43)c2)c2cnc(NCCCN3CCCC3)nc21`, the inhibition stood at 11.2% in test [1], 4.83% in test [2] and 4.3% in test [3].

Consider `Cc1cnc(C(=O)Nc2cccc(-c3cccc(-c4nc5cc(F)ccc5[nH]4)c3)c2)cn1`, for which the inhibition in test [1] amounted to 8.32%; in test [2] it was 5.55%; in test [3], 5.18%.

As for `O=C(Nc1cccc(C(F)(F)F)c1)c1cccc(S(=O)(=O)NCC2CCN(CC3CCCCC3)CC2)c1`, the figures for the inhibition in test [1], in test [2] and in test [3] were 0.21%, -0.63% and -0.78%, respectively.

In the case of `COc1ccc(CCn2c(=N)c(C(=O)NCc3ccccc3)cc3c(=O)n4ccccc4nc32)cc1`, the figures for the inhibition in test [1], in test [2] and in test [3] were 12.9%, 12.8% and 8.6%, respectively.

Consider `O=C(NC1CCN(Cc2ccccc2)CC1)c1ccc(-c2nc3cc(Cl)c(Cl)cc3[nH]2)c(F)c1`, for which the inhibition turned out to be 10.3% in test [1], 9.26% in test [2] and 9.86% in test [3].

Consider `O=C1c2cc(I)ccc2SC1c1ccccc1` (stereo unspecified), for which the inhibition in test [1] worked out at 1.22%; in test [2] it was 0.48%; in test [3], 0.13%.

For `Cc1ccc(S(=O)(=O)NC2CCN(CCNC(=O)Nc3cc(C)nc4ccccc34)C2)cc1` (stereo unspecified), the inhibition in test [1] was 4.78%; in test [2], 4.12%; in test [3], 0.31%.

For the compound `O=C(CCN(Cc1ccco1)c1nc(-c2ccc(F)cc2)nc2ccccc12)NC1CC1`, the inhibition is 4.96% in test [1], 1.65% in test [2] and 9.67% in test [3].

For `Cc1ccc(N(CCC(=N)N)Cc2ccccc2)cc1`, the figures for the inhibition in test [1], in test [2] and in test [3] were 8.97%, 3.59% and 4.68%, respectively.

Take `N/C(=N\c1cccc(Cc2ccccc2)n1)NCc1ccccc1`: the inhibition in test [1] is 2.04%; in test [2], -1.19%; in test [3] it was 3.21%.

Take `NC(=O)c1cccc(C(=O)Nc2ccc(-c3cccc(-c4nc5cc(C(F)(F)F)ccc5[nH]4)c3)cc2)c1`: the inhibition in test [1] is 0.39%; in test [2], -0.82%; in test [3], -2.19%.

On to `Cc1noc(-c2ccc3c(c2)CCN(CCC2CCC(NC(=O)/C=C/c4ccc(F)cc4)CC2)CC3)n1` (stereo unspecified), for which the inhibition is 0.93% in test [1], -1.07% in test [2] and -0.23% in test [3].

As to `CN(C)c1ccc(CN2CCC(NC(=O)c3ccc(-c4ccc(N(C)C)cc4)s3)CC2)cc1`, the values for the inhibition in test [1], in test [2] and in test [3] were 1.4%, -0.22% and -0.4%, respectively.

With `OC(CNC1CCCCC1)Cn1c2ccc(I)cc2c2cc(I)ccc21` (stereo unspecified), the inhibition in test [1] stood at 0.77%; in test [2], 1.51%; in test [3] it was 1.17%.

Regarding `Cc1cccc2nc(-c3ccc(-c4cccc(NC(=O)CCc5c[nH]cn5)c4)cc3)[nH]c12`, the inhibition in test [1] is 0.1%; in test [2] it was 1.46%; in test [3], 2.35%.

For the compound `Cc1cc(N[C@@H](CC(C)C)C(=O)Nc2ccccc2)nc(Nc2ccccc2)n1`, the inhibition was 1.17% in test [1], -0.52% in test [2] and -0.1% in test [3].

With `Cc1ccc(C)c(-n2c(SCC(=O)Nc3ccc(C(N)=O)cc3)nnc2-c2cccc(Cl)c2)c1`, the inhibition was 11.3% in test [1], 11.6% in test [2] and 10.4% in test [3].

Consider `Cn1cnc(CCNC(=O)c2ccc(-c3cccc(-c4nc5cc(F)ccc5[nH]4)c3)cc2)c1`, for which the inhibition in test [1] amounted to 2.97%; in test [2] it was 1.64%; in test [3] it was 0.52%.

With `Clc1ccc(Cl)c2[nH]c(CNCCCNc3nc4ccccc4[nH]3)cc12`, the results for the inhibition in test [1], in test [2] and in test [3] were 0.92%, 2.67% and 1.29%, respectively.

Regarding `Cc1ccnc2nc(C(=O)Nc3cc(Cl)ccc3N3CCOCC3)nn12`, the inhibition in test [1] was found to be 5.13%; in test [2], 5.74%; in test [3], 5.36%.

In the case of `O=C(Nc1cccc(C(F)(F)F)c1)Nc1nc2ccc([N+](=O)[O-])cc2s1`, the inhibition is 4.59% in test [1], 4.44% in test [2] and 0.91% in test [3].

As for `CCN(CC)CCN(Cc1ccc(-c2ccc(C(F)(F)F)cc2)cc1)C(=O)CN1C(CCc2cccc(F)c2F)=NS(=O)(=O)c2ccccc21`, the figures for the inhibition in test [1], in test [2] and in test [3] were -0.85%, -0.42% and -3.12%, respectively.

Broadly, the inhibition is the change of the read-out against control, counted positive when it falls.
